Experiment [1] is described as follows: Nuclear factor erythroid 2-related factor 2/antioxidant responsive element (Nrf2/ARE) small molecule agonists: luciferase reporter gene qHTS assay in human keratinocytes (AID 1919969). Further: nearly all actives have a fitted effect of over 35% in size. Further: potency means the concentration at half of the fitted maximal effect.
Experiment [2] addresses Gonadotropin-releasing hormone receptor (Homo sapiens) (UniProt P30968). In words: Human gonadotropin-releasing hormone receptor (GnRHR) small molecule agonists, calcium flux assay in GnRHR-HEK293 cells (AID 1920063). Further: nearly all actives have a fitted effect of over 35% in size. The method in brief:
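Agonist activity was measured as intracellular calcium flux in HEK293 cells engineered to stably express human GnRHR. After dye loading for 1 hour at 37 C, compounds in DMSO were added and fluorescence was followed for 3 minutes.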

Experiment [3] has as its target KiSS-1 receptor (Homo sapiens) (UniProt Q969F8). Kind of experiment: Human kisspeptin (KISS1R) small molecule agonists, calcium flux assay in KISS1R-HEK293 cells (AID 1920064; active means well fitted activation curve with a large enough effect in the repeat runs). Summed up: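 Agonist activity is monitored as intracellular calcium rise in engineered HEK293 cells carrying human KISS1R. Cells are dye-loaded for 1 h at 37 C before compound addition, and fluorescence is recorded for 3 min.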

Experiment [4] in a line: G protein-coupled receptor (GPCR) small molecule agonists, calcium flux assay: HEK293 wild type cell line counter screen (AID 1920065). Summed up:
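Seed cells, incubate 18 h (37 C, 5% CO2); add calcium dye, 1 h at 37 C; pin-transfer compounds, ATP control or DMSO; read fluorescence 480/540 nm each second for 3 min.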
For orientation: Calcium flux is commonly read through the fluorescence of an indicator in the cells.

A short description of experiment [5]: p53 small molecule agonists, cell-based qHTS assay with human liver microsomes (AID 1963577). Summed up:
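p53RE-bla cells, 4,000/well, compound added after 5 h, with human liver microsomes 0.5 mg/mL and NADPH 0.5 mg/mL final; 16 h at 37 C, then LiveBLAzer 2 h RT, fluorescence.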

The nature of experiment [6]: p53 small molecule agonists, cell-based qHTS assay with rat liver microsomes (AID 1963578). Summed up:
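p53RE-bla cells, 4,000/well, pre-incubated 5 h, then given compounds plus rat liver microsomes (0.5 mg/mL final) and NADPH (0.5 mg/mL final). Incubation 16 h at 37 C; beta-lactamase reporter read by LiveBLAzer fluorescence after 2 h at room temperature.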
For orientation: In qHTS, concentration-response curves come from the screen itself.

Experiment [7] in a line: p53 small molecule agonists, cell-based qHTS assay with human liver microsomes: qHTS cell viability counter screen (AID 1963579). Further: nearly all actives have a fitted effect of over 45% in size. The method in brief:
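p53RE-bla cells, 4,000/well, dosed 5 hours after plating, with human liver microsomes (0.5 mg/mL final) plus NADPH (0.5 mg/mL final), 16 hours at 37 C. Viability read as CellTiter-Glo luminescence after 30 min at room temperature.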

Experiment [8] in a line: p53 small molecule agonists, cell-based qHTS assay with rat liver microsomes: qHTS cell viability counter screen (AID 1963580). Further: nearly all actives have a fitted effect of over 45% in size. Summed up:
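Cytotoxicity counter screen: intracellular ATP measured by CellTiter-Glo luminescence in the same wells as the beta-lactamase reporter read, on HCT-116 p53RE-bla cells exposed 16 h at 37 C to compounds with rat liver microsomes and NADPH, each 0.5 mg/mL final.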

A short description of experiment [9]: p53 small molecule agonists, cell-based qHTS assay: qHTS cell viability counter screen (AID 1963581). Further: nearly all actives have a fitted effect of over 45% in size. Summed up: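 Viability was counter-screened in parallel with the p53 agonist reporter by measuring intracellular ATP luminescence in the same HCT-116 p53RE-bla wells after 16 h compound treatment at 37 C.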
Experiment [10] is described as follows: p53 small molecule agonists, cell-based qHTS assay (AID 1963582; active means well fitted activation curve with a large enough effect in the signal ratio in the repeat runs, not every such curve was filed as active; the % refers to the signal ratio; further: potency means the concentration at half of the fitted maximal effect). The method in brief: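 Cells carrying a p53-responsive bla reporter are treated with test compounds for 16 h at 37 C; beta-lactamase activity is then detected with LiveBLAzer B/G FRET substrate after 2 h at room temperature.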
For experiment [11], the target named is 5-hydroxytryptamine receptor 2A (Homo sapiens) (UniProt P28223). In words: 5-hydroxytryptamine receptor 2A (HTR2A) small molecule antagonists, cell-based qHTS assay (AID 1963586). Further: nearly all actives have a fitted effect of over 45% in size. Summed up: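 CHO cells stably expressing human HTR2A were plated for 18 h at 37 C, then loaded with calcium dye for 1 h. Compounds were preincubated 5 min at room temperature before DOI (4 nM solution) was added. Kinetic fluorescence was read for 3 min.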
5-hydroxytryptamine receptor 2A (Homo sapiens), sequence (P28223 whole entry, looked up): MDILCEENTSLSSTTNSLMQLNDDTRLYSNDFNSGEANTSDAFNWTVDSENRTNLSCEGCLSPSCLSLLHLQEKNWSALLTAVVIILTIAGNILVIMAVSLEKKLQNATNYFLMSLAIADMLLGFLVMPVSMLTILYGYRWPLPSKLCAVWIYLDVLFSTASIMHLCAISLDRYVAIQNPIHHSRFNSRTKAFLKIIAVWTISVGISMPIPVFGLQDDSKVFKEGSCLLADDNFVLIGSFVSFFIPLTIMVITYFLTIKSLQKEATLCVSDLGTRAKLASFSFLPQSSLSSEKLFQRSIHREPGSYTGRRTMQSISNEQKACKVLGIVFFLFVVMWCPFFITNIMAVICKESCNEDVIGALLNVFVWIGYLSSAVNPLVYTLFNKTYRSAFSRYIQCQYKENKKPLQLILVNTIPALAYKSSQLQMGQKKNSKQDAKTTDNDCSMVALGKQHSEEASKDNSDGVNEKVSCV

Experiment [12] has the same target. In words: 5-hydroxytryptamine receptor 2A (HTR2A) small molecule agonists, cell-based qHTS assay (AID 1963587). Further: nearly all actives have a fitted effect of over 30% in size. The method in brief:
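CHO cells stably expressing human HTR2A, plated 18 h, loaded with calcium dye 1 h at 37 C. Agonist mode: compounds added and intracellular calcium fluorescence recorded kinetically for 2 min at 1 sec intervals.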

Experiment [13] concerns the target Muscarinic acetylcholine receptor M1 (Homo sapiens) (UniProt P11229). Kind of experiment: Cholinergic receptor muscarinic 1 (CHRM1) small molecule antagonists, cell-based qHTS assay (AID 1963588). Further: nearly all actives have a fitted effect of over 40% in size. Summed up:
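Compounds were tested at 15 concentrations in three independent runs. Dye-loaded CHRM1-CHO cells were exposed 5 min at room temperature before stimulation by acetylcholine added at 50nM. Intracellular calcium was read kinetically on FDSS for 3 min.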

For experiment [14] the target is unchanged. In words: Cholinergic receptor muscarinic 1 (CHRM1) small molecule agonists, cell-based qHTS assay (AID 1963589). Further: nearly all actives have a fitted effect of over 35% in size. Summed up: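 Cells were plated and incubated 18 h at 37 C/5% CO2, loaded with calcium dye for 1 h at 37 C, then treated with compounds in DMSO. Fluorescence was recorded kinetically at 1 sec intervals.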
A short description of experiment [15]: cAMP Responsive Elements (CRE) small molecule agonists, cell-based qHTS assay (AID 1963590). The method in brief:
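Cells carrying a CRE-driven beta-lactamase reporter (HEK 293T) are seeded, incubated overnight (18 h), and treated with test compounds for 3 h at 37 C; reporter activity is then detected with a FRET substrate after 2 h at room temperature.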

Experiment [16] is described as follows: cAMP Responsive Elements (CRE) small molecule antagonists, cell-based qHTS assay (AID 1963591; active means well fitted inhibition curve with a large enough effect in the signal ratio in the repeat runs, not every such curve was filed as active; the % refers to the signal ratio). Summed up: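 Cells (CRE-bla HEK 293T, DMEM with 10% dialyzed FBS and 25 mM HEPES) are seeded and incubated 18 h. Compounds are added with NKH477 agonist at 0.25 uM final for 3 h, then FRET substrate for 2 h.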
The target in experiment [17] is Beta-2 adrenergic receptor (Homo sapiens) (UniProt P07550). In words: Adrenergic beta2 receptor (ADRB2) small molecule antagonists, cell-based qHTS assay (AID 1963592). Further: series mostly up to about 92 µM; nearly all actives have a fitted effect of over 50% in size. The method in brief: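 Assay format: CHO-ADRB2 cells, 18-20hr seeding at 37C/5% CO2, then compound plus 1nM isoproterenol agonist mix for 0.5hr RT. Homogeneous time-resolved fluorescence cAMP detection after 1hr, expressed as 665/615 nm ratio.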
Beta-2 adrenergic receptor (Homo sapiens), sequence (P07550 whole entry, looked up): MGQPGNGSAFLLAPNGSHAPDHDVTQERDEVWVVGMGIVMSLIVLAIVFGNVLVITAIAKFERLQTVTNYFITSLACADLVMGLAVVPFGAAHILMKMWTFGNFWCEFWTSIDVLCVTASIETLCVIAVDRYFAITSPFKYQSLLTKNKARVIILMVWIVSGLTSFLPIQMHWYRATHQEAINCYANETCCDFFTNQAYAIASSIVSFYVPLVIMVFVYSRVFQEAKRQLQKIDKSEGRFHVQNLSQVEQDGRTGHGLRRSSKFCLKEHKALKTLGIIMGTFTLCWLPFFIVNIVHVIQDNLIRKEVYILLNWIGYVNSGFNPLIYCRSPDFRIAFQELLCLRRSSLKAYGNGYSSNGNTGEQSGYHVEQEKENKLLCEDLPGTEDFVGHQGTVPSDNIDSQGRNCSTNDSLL

Experiment [18] shares this target. Kind of experiment: Adrenergic beta2 receptor (ADRB2) small molecule agonists, cell-based qHTS assay (AID 1963593).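 Further: CHO cells stably overexpressing human ADRB2.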 Summed up: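 CHO cells stably over-expressing ADRB2 were plated overnight at 37C, then dosed with compounds plus a stimulation mix containing 100uM IBMX and 25uM Ro-20-1724 for 0.5hr at room temperature. cAMP was measured by HTRF competition, 1hr.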

Experiment [19] addresses D(2) dopamine receptor (Homo sapiens) (UniProt P14416). In words: Dopamine D2 receptor (DRD2) small molecule agonists, cell-based qHTS assay (AID 1963594). Further: nearly all actives have a fitted effect of over 35% in size. The method in brief: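 HEK293 cells stably expressing human DRD2, pre-treated with PDE inhibitor Ro20-1724 (0.1 mM final) and compound 10 min at room temperature, then stimulated with NKH477 (200nM […]) for 30 min. cAMP read by HTRF (665/620 nm).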

Experiment [20] has the same target. In words: Dopamine D2 receptor (DRD2) small molecule antagonists, cell-based qHTS assay (AID 1963595; active means well fitted inhibition curve with a large enough effect in the signal ratio in the repeat runs, with a control signal flat; the % refers to the signal ratio). The method in brief: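 HEK293 cells stably expressing DRD2, preincubated with 0.1 mM Ro20-1724 and compounds 10 min, were stimulated with 200 nM NKH477 plus 12 nM quinpirole for 30 min at room temperature; cAMP measured by HTRF (665/620 nm).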

Unmarked numbers belong to inactive results. Records with an inconclusive call do not appear. The source made the active and inactive calls. Unless noted, the call rests on the fitted dose curve.
On the % scale 0 is the no-effect control and ±100 the full control effect.

KiSS-1 receptor (Homo sapiens), sequence (Q969F8 whole entry, looked up): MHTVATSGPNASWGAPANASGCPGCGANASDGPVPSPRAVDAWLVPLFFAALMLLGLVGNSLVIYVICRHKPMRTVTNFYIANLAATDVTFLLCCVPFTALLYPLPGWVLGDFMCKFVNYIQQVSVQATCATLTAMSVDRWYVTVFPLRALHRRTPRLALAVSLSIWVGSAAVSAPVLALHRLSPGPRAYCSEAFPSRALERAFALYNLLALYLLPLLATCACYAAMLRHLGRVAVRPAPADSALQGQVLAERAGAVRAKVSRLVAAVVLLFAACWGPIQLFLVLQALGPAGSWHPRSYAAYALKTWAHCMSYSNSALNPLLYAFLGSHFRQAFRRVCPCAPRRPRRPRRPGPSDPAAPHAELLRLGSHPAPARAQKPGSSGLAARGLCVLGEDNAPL
Gonadotropin-releasing hormone receptor (Homo sapiens), sequence (P30968 whole entry, looked up): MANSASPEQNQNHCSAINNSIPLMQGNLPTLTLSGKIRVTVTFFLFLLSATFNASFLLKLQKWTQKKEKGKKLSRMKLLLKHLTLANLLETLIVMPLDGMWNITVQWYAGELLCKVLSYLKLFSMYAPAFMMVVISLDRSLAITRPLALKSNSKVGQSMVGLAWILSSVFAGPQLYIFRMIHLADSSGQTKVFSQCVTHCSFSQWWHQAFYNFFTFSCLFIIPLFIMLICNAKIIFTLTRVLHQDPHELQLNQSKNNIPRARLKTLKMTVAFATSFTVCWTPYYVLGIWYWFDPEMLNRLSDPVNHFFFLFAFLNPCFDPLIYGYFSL
Muscarinic acetylcholine receptor M1 (Homo sapiens), sequence (P11229 whole entry, looked up): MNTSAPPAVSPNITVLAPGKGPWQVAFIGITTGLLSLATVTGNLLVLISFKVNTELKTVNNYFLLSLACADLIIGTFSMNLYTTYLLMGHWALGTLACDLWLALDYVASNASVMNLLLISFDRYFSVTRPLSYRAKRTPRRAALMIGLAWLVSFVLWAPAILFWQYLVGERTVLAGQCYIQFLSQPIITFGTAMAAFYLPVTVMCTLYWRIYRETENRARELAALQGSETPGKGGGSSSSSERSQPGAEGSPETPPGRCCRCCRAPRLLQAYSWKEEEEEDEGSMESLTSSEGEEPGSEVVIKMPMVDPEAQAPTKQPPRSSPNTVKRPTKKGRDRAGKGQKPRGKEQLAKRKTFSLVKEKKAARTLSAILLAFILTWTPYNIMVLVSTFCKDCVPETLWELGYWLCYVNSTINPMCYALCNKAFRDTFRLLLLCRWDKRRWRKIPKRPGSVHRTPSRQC
D(2) dopamine receptor (Homo sapiens), sequence (P14416 whole entry, looked up): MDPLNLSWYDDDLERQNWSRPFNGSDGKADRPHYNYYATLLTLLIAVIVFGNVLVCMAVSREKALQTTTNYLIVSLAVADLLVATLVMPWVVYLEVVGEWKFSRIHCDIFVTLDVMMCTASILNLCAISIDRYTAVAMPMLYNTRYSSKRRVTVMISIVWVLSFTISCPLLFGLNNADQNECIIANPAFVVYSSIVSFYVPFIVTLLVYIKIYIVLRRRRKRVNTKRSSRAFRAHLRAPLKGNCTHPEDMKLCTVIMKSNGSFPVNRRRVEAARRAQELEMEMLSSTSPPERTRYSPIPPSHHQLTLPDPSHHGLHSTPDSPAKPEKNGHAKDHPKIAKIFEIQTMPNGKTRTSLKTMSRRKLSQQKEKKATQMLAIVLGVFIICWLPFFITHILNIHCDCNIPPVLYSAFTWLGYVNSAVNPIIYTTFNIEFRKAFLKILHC

For the molecule `COc1cc([N+](=O)[O-])ccc1N`, the Potency result in [1], in experiment [2], in experiment [3], in [4], in experiment [5] and in experiment [6] was “inactive” each time. In addition, the Potency result in experiment [7], in experiment [8], in experiment [9], in experiment [10], in experiment [11] and in [12] was “inactive” throughout. Also, the Potency result in experiment [13], in experiment [14], in [15], in experiment [16], in experiment [17] and in experiment [18] was “inactive” throughout. Further, the Potency result in [19] and in experiment [20] was “inactive” in each case.
Take `O=C(c1ccc(F)cc1)C1CCN(CCn2c(=S)[nH]c3ccccc3c2=O)CC1`: the Potency in [1] was 23.7 µM (active). Further, the Potency result in experiment [2], in experiment [3], in experiment [4], in [5], in experiment [6] and in [7] was “inactive” in each case. Moreover, the Potency result in experiment [8], in experiment [9], in experiment [10], in experiment [14] and in experiment [19] was “inactive” throughout.
For the molecule `COc1ccc(OC(F)(F)F)cc1CN[C@H]1CCCN[C@H]1c1ccccc1`, the Potency result in experiment [1], in [2], in [3], in [4], in [5] and in experiment [6] was “inactive” throughout. The Potency result in experiment [7], in [8], in experiment [9], in experiment [10], in [11] and in experiment [13] was “inactive” each time. For the same molecule, the Potency entry in [14], in experiment [17] and in experiment [18] was “inactive” throughout.
Turning to `O=C(OC[C@H]1O[C@@H](OC(=O)c2cc(O)c(O)c(OC(=O)c3cc(O)c(O)c(O)c3)c2)[C@H](OC(=O)c2cc(O)c(O)c(OC(=O)c3cc(O)c(O)c(O)c3)c2)[C@@H](OC(=O)c2cc(O)c(O)c(OC(=O)c3cc(O)c(O)c(O)c3)c2)[C@@H]1OC(=O)c1cc(O)c(O)c(OC(=O)c2cc(O)c(O)c(O)c2)c1)c1cc(O)c(O)c(OC(=O)c2cc(O)c(O)c(O)c2)c1`, the activity, positive = activation in [1] was -5.14% [at 19 µM]. For the same molecule, in [2], the activity change was -0.655% [at 11.8 µM, stronger effect = higher value]. Moreover, the activation in [3] was -0.551% [at 15.8 µM]; in [4], 0.5% [at 11.8 µM]; in experiment [5] it was -11.4% [at 13.5 µM]; in experiment [6] it was -4% [at 13.6 µM]; in experiment [15], 4.01% [at 19 µM]. For the same molecule, the results for the activity change, negative = cytotoxicity in experiment [7], in experiment [8] and in [9] were 8.38% [at 13.5 µM], 7.08% [at 13.5 µM] and 16.3% [at 13.5 µM], respectively. The Potency in [10] is 11 µM (active).
For the molecule `NS(=O)(=O)c1cc2c(cc1Cl)NC(CSCc1ccccc1)=NS2(=O)=O`, the Potency entry in experiment [1], in experiment [2], in experiment [3], in [4], in experiment [5] and in [6] was “inactive” in each case. Also, the Potency entry in experiment [7], in [8], in [9], in experiment [10], in [12] and in [13] was “inactive” in each case. In addition, the Potency entry in [14], in experiment [15], in experiment [16], in experiment [17], in experiment [19] and in [20] was “inactive” throughout.
Regarding `CN1CCN(c2cc3c(nn2)Oc2ccccc2N3C)CC1`, the activity, positive = activation in experiment [1] was 17.2% [at 19 µM]. In addition, in experiment [2], the activity change was -0.362% [at 11.8 µM, stronger effect = higher value]. In addition, the activation in experiment [3] is -0.078% [at 15.8 µM]; in experiment [4], -0.0481% [at 11.8 µM]; in experiment [5] it was -1.74% [at 13.5 µM]; in experiment [6], 0.736% [at 13.6 µM]; in experiment [10], 6.54% [at 13.5 µM]; in experiment [14] it was 3.18% [at 15.8 µM]. For the same molecule, the activation was 1.47% [at 19 µM] in experiment [15], 4.93% [at 19 µM] in experiment [18] and 11.1% [at 19 µM] in experiment [19]. Moreover, the values for the activity change, negative = cytotoxicity in [7], in experiment [8] and in experiment [9] were -6.1% [at 13.5 µM], 0.69% [at 13.5 µM] and -9.68% [at 13.5 µM], respectively. In experiment [13], the activity, negative = inhibition is -12.9% [at 12.6 µM]. Also, the results for the activity change, negative = inhibition in experiment [16], in [17] and in [20] were 0.639% [at 18.9 µM], 3.6% [at 19 µM] and -3.28% [at 18.9 µM], respectively.
`O=[N+]([O-])c1ccc(Nc2ccc(Nc3ccccc3)c(S(=O)(=O)O)c2)c([N+](=O)[O-])c1`: the Potency entry in experiment [1], in experiment [2], in experiment [3], in experiment [4], in [5] and in experiment [6] was “inactive” in each case. Also, the Potency entry in [7], in experiment [8], in [9], in experiment [10], in [11] and in [13] was “inactive” each time. The Potency entry in experiment [14], in experiment [15], in experiment [16], in experiment [17], in experiment [18] and in [19] was “inactive” in each case. In addition, the Potency result in experiment [20] is “inactive”.

(Values after PubChem BioAssay (Tox21).)
